Assay results as given in the supplement of paper PMC8728848.
The sample as a whole holds a higher share of the strongest signals than the screen did.

Columns and labels:
Experiment in all cases: glycan array binding signal (z-score within array); higher = stronger binding
Settings in all cases: glycan notation: IUPAC condensed, linker removed
[1] = target: Fuc(a1-2)Gal(b1-3)GalNAc(b1-3)Gal
In short: (§1)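 The binding signal is a Z-score computed within each array. Data were drawn from 3228 arrays in the Consortium for Functional Glycomics database, restricted to those with a known protein sequence. Scores were averaged over arrays of the same protein sequence at different concentrations or buffers, and over linkers, and negative values can be taken as non-binding.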

Fuc(b1-3)GlcNAc = target: Fuc(b1-3)GlcNAc
In short: as §1

Gal(a1-3)Gal(b1-4)GlcNAc = target: Gal(a1-3)Gal(b1-4)GlcNAc
In short: as §1

Gal(a1-3)GalNAc = target: Gal(a1-3)GalNAc
In short: as §1

[2] = target: Gal(b1-4)GlcNAc(b1-3)GalNAc
In short: as §1

[3] = target: GlcNAc(b1-2)Gal(b1-3)GalNAc
In short: as §1

[4] = target: GlcNAc(b1-4)GlcNAc(b1-4)GlcNAc
In short: as §1

[5] = target: Neu5Ac(a2-3)Gal(b1-3)GalNAc
In short: as §1

[6] = target: Neu5Ac(a2-3)Gal(b1-3)[Neu5Ac(a2-3)Gal(b1-4)]GlcNAc
In short: as §1

[7] = target: Neu5Ac(a2-3)Gal(b1-4)[Fuc(a1-3)]GlcNAc(b1-3)Gal(b1-4)[Fuc(a1-3)]GlcNAc(b1-3)Gal(b1-4)[Fuc(a1-3)]GlcNAc
In short: as §1

[8] = target: Neu5Ac(a2-8)Neu5Ac(a2-8)Neu5Ac
In short: as §1

[9] = target: Neu5Gc(a2-3)Gal(b1-3)[Fuc(a1-4)]GlcNAc
In short: as §1

Neu5Gc(a2-3)Gal(b1-4)Glc = target: Neu5Gc(a2-3)Gal(b1-4)Glc
In short: as §1

Fuc(a1-2)Gal(b1-4)Glc = target: Fuc(a1-2)Gal(b1-4)Glc
In short: as §1

[10] = target: Fuc(a1-2)Gal(b1-4)GlcNAc(b1-3)GalNAc
In short: as §1

[11] = target: Fuc(a1-2)Gal(b1-4)GlcNAc(b1-6)GalNAc
In short: as §1

[12] = target: Fuc(a1-2)Gal6S(b1-3)GlcNAc6S
In short: as §1

[13] = target: Fuc(a1-2)[Gal(a1-3)]Gal(b1-4)GlcNAc
In short: as §1

[14] = target: Fuc(a1-2)[Gal(a1-3)]Gal(b1-4)GlcNAc(b1-2)Man(a1-3)[Fuc(a1-2)[Gal(a1-3)]Gal(b1-4)GlcNAc(b1-2)Man(a1-6)]Man(b1-4)GlcNAc(b1-4)[Fuc(a1-6)]GlcNAc
In short: as §1

[15] = target: Fuc(a1-2)[GalNAc(a1-3)]Gal(b1-3)GalNAc(a1-3)[Fuc(a1-2)]Gal(b1-4)GlcNAc
In short: as §1

[16] = target: Fuc(a1-2)[GalNAc(a1-3)]Gal(b1-3)GlcNAc(b1-2)Man(a1-3)[Fuc(a1-2)[GalNAc(a1-3)]Gal(b1-3)GlcNAc(b1-2)Man(a1-6)]Man(b1-4)GlcNAc(b1-4)[Fuc(a1-6)]GlcNAc
In short: as §1

[17] = target: Fuc(a1-2)[GalNAc(a1-3)]Gal(b1-4)GlcNAc(b1-6)GalNAc
In short: as §1

[18] = target: Fuc(a1-2)[GalNAc(a1-3)]Gal(b1-4)[Fuc(a1-3)]GlcNAc
In short: as §1

[19] = target: Fuc(a1-2)[GalNAc(a1-4)]Gal(b1-4)GlcNAc
In short: as §1

[20] = target: Fuc(a1-2)[GalNAc(b1-3)]Gal
In short: as §1

[21] = target: Fuc(a1-3)[Gal(b1-4)]GlcNAc(b1-2)Man(a1-3)[Fuc(a1-3)[Gal(b1-4)]GlcNAc(b1-2)Man(a1-6)]Man(b1-4)GlcNAc(b1-4)[Fuc(a1-6)]GlcNAc
In short: as §1

Gal(a1-3)Gal(b1-3)GlcNAc = target: Gal(a1-3)Gal(b1-3)GlcNAc
In short: as §1

[22] = target: Gal(a1-3)Gal(b1-3)GlcNAc(b1-2)Man(a1-3)[Gal(a1-3)Gal(b1-3)GlcNAc(b1-2)Man(a1-6)]Man(b1-4)GlcNAc(b1-4)GlcNAc
In short: as §1

[23] = target: Gal(a1-3)Gal(b1-3)GlcNAc(b1-6)GalNAc
In short: as §1

[24] = target: Gal(a1-3)Gal(b1-4)GlcNAc(b1-6)GalNAc
In short: as §1

[25] = target: Gal(b1-3)GlcNAc(b1-6)GalNAc
In short: as §1

[26] = target: Gal(b1-3)GlcNAc(b1-6)[Gal(b1-3)]GalNAc
In short: as §1

[27] = target: Gal(b1-3)[Fuc(a1-4)]GlcNAc
In short: as §1

Gal6S(b1-3)GlcNAc6S = target: Gal6S(b1-3)GlcNAc6S
In short: as §1

GalNAc(a1-3)Gal = target: GalNAc(a1-3)Gal
In short: as §1

GalNAc(b1-3)Gal = target: GalNAc(b1-3)Gal
In short: as §1

[28] = target: GalNAc(b1-3)Gal(a1-6)Gal(b1-4)Glc
In short: as §1

GalNAc(b1-3)GlcNAc = target: GalNAc(b1-3)GlcNAc
In short: as §1

[29] = target: GalNAc(b1-4)GlcNAc(b1-2)Man(a1-3)[GalNAc(b1-4)GlcNAc(b1-2)Man(a1-6)]Man(b1-4)GlcNAc(b1-4)GlcNAc
In short: as §1

GalNAc6S(b1-4)GlcNAc = target: GalNAc6S(b1-4)GlcNAc
In short: as §1

[30] = target: GlcNAc(a1-4)Gal(b1-4)GlcNAc(b1-3)Gal(b1-4)GlcNAc
In short: as §1

[31] = target: GlcNAc(b1-2)[GlcNAc(b1-4)]Man(a1-3)[GlcNAc(b1-4)][GlcNAc(b1-2)[GlcNAc(b1-6)]Man(a1-6)]Man(b1-4)GlcNAc(b1-4)[Fuc(a1-6)]GlcNAc
In short: as §1

Kdn(a2-6)Gal(b1-4)GlcNAc = target: Kdn(a2-6)Gal(b1-4)GlcNAc
In short: as §1

[32] = target: Man(a1-2)Man(a1-2)Man(a1-6)[Man(a1-3)]Man
In short: as §1

[33] = target: Man(a1-2)Man(a1-3)[Man(a1-2)Man(a1-6)]Man
In short: as §1

[34] = target: Man(a1-3)[Man(a1-6)]Man(a1-6)[Man(a1-3)]Man
In short: as §1

[35] = target: Man(a1-3)[Man(a1-6)]Man(b1-4)GlcNAc(b1-4)GlcNAc
In short: as §1

[36] = target: Neu5Ac(a2-3)Gal(b1-3)GlcNAc(b1-4)Gal(b1-4)Glc
In short: as §1

[37] = target: Neu5Ac(a2-3)Gal(b1-4)GlcNAc(b1-3)Gal(b1-4)GlcNAc(b1-3)Gal(b1-4)GlcNAc(b1-2)Man(a1-3)[Neu5Ac(a2-3)Gal(b1-4)GlcNAc(b1-3)Gal(b1-4)GlcNAc(b1-3)Gal(b1-4)GlcNAc(b1-2)Man(a1-6)]GalNAc
In short: as §1

[38] = target: Neu5Ac(a2-3)Gal(b1-4)GlcNAc(b1-3)[Neu5Ac(a2-3)Gal(b1-4)GlcNAc(b1-6)]GalNAc
In short: as §1

[39] = target: Neu5Ac(a2-6)Gal(b1-4)GlcNAc(b1-2)Man(a1-6)[Gal(b1-4)GlcNAc(b1-2)Man(a1-3)]Man(b1-4)GlcNAc(b1-4)GlcNAc
In short: as §1

[40] = target: Neu5Ac(a2-8)Neu5Ac(a2-8)Neu5Ac(a2-3)Gal(b1-4)Glc
In short: as §1

[41] = target: Neu5Gc(a2-8)Neu5Gc(a2-3)Gal(b1-4)GlcNAc(b1-3)Gal(b1-4)GlcNAc
In short: as §1

B1: Siglec-G (Mus musculus), Q80ZE3 (protein)
chain: MSLLLFLLSFLLDGPQGQMESYFLQVQRIVKAQEGLCIFVPCSFSSPEGKWLNRSPLYGYWFKGIRKPSLSFPVATNNKDKVLEWEARGRFQLLGDISKKNCSLLIKDVQWGDSTNYFFRMERGFERFSFKEEFRLQVEALTQKPDIFIPEVLEPGEPVTVVCLFSWTFNQCPAPSFSWMGDAVSFQESRPHTSNYSVLSFIPGLQHHDTELTCQLDFSRMSTQRTVRLRVAYAPRSLAISIFHDNVSVPDLHENPSHLEVQQGQSLRLLCTADSQPPATLSWVLEDQVLSWSSPVGSRTLALELPWVKAGDSGHYTCQAENRLGSQQHTLDLSVLYPPQDLRVTVSQANRTVLEILRNAISLPVLEGQSLCLVCVTYSNPPANVSWAWVTQTLIPIQSSEPGVLELPLVQREHEGEFTCAAQNPLGAQRISLSLSVHYPPQMSSPSCSWEAKGLHCNCSSRAWPAPSLRWRLGEGLLEGNSSNASFTVTFSSLGPWVNSSLSLLQELGPSLWLSCESWNTHGAQTTSVLLLPDKDSATAFSKGAVLGFGITALLALCLIVVIVKTLQKKGTQEEPSRPKLSRGSTILDYINVVPKTRSLARNWKAEPDAPSRSSPLDTHFPKPKKKQKDPHFTYPGCPDPTSSSQVPVSENNPEELHYAALNFSRLRLQETQDPQDTYSDYTEVRVH
[1]
  glycan array binding signal (z-score): -0.186
Fuc(b1-3)GlcNAc
  glycan array binding signal (z-score): 1.54
Gal(a1-3)Gal(b1-4)GlcNAc
  glycan array binding signal (z-score): -0.064
Gal(a1-3)GalNAc
  glycan array binding signal (z-score): -0.268
[2]
  glycan array binding signal (z-score): -0.134
[3]
  glycan array binding signal (z-score): -0.21
[4]
  glycan array binding signal (z-score): -0.138
[5]
  glycan array binding signal (z-score): 0.414
[6]
  glycan array binding signal (z-score): 0.903
[7]
  glycan array binding signal (z-score): 1
[8]
  glycan array binding signal (z-score): 1.22
[9]
  glycan array binding signal (z-score): 0.241
Neu5Gc(a2-3)Gal(b1-4)Glc
  glycan array binding signal (z-score): -0.022

B2: Cohesin-hDECTIN-1 (Homo sapiens) (protein)
chain: LDITSHHHHHHDDLDAVRIKVDTVNAKPGDTVRIPVRFSGIPSKGIANCDFVYSYDPNVLEIIEIEPGDIIVDPNPDKSFDTAVYPDRKIIVFLFAEDSGTGAYAITKDGVFATIVAKVKEGAPNGLSVIKFVEVGGFANNDLVEQKTQFFDGGVNVGDTTEPATPTTPVTTPTTTDDLDAASSSPCPPNWIIYEKSCYLFSMSLNSWDGSKRQCWQLGSNLLKIDSSNELGFIVKQVSSQPDNSFWIGLSRPQTEVPWLWEDGSTFSSNLFQIRTTATQENPSPNCVWIHVSVIYDQLCSVPSYSICEKKFM
[1]
  glycan array binding signal (z-score): 1.86
Fuc(a1-2)Gal(b1-4)Glc
  glycan array binding signal (z-score): -0.162
[10]
  glycan array binding signal (z-score): -0.382
[11]
  glycan array binding signal (z-score): 2.93
[12]
  glycan array binding signal (z-score): 0.18
[13]
  glycan array binding signal (z-score): -0.206
[14]
  glycan array binding signal (z-score): -0.435
[15]
  glycan array binding signal (z-score): -0.177
[16]
  glycan array binding signal (z-score): -0.305
[17]
  glycan array binding signal (z-score): 6.29
[18]
  glycan array binding signal (z-score): -0.149
[19]
  glycan array binding signal (z-score): 4.25
[20]
  glycan array binding signal (z-score): 4.83
[21]
  glycan array binding signal (z-score): -0.51
Gal(a1-3)Gal(b1-3)GlcNAc
  glycan array binding signal (z-score): 4.04
[22]
  glycan array binding signal (z-score): 0.993
[23]
  glycan array binding signal (z-score): 7.58
[24]
  glycan array binding signal (z-score): 5.86
[25]
  glycan array binding signal (z-score): 6.01
[26]
  glycan array binding signal (z-score): -0.299
[27]
  glycan array binding signal (z-score): -0.306
Gal6S(b1-3)GlcNAc6S
  glycan array binding signal (z-score): 1.2
GalNAc(a1-3)Gal
  glycan array binding signal (z-score): 2.65
GalNAc(b1-3)Gal
  glycan array binding signal (z-score): 5.2
[28]
  glycan array binding signal (z-score): 4.68
GalNAc(b1-3)GlcNAc
  glycan array binding signal (z-score): 3.33
[29]
  glycan array binding signal (z-score): 0.004
GalNAc6S(b1-4)GlcNAc
  glycan array binding signal (z-score): 4.98
[30]
  glycan array binding signal (z-score): -0.476
[31]
  glycan array binding signal (z-score): -0.586
Kdn(a2-6)Gal(b1-4)GlcNAc
  glycan array binding signal (z-score): -0.471
[32]
  glycan array binding signal (z-score): -0.33
[33]
  glycan array binding signal (z-score): -0.432
[34]
  glycan array binding signal (z-score): -0.272
[35]
  glycan array binding signal (z-score): -0.44
[36]
  glycan array binding signal (z-score): -0.22
[37]
  glycan array binding signal (z-score): -0.295
[38]
  glycan array binding signal (z-score): -0.163
[39]
  glycan array binding signal (z-score): -0.561
[40]
  glycan array binding signal (z-score): -0.569
[41]
  glycan array binding signal (z-score): -0.091
